Shown are actives, neighbours in structure and some others; about 8% of the full set was active somewhere.
Lassa entry inh: Lassa virus entry inhibition | Lassa virus pseudotype entry inhibition, cell reporter | Potency, µM (doses to about 37.9 µM), for the others: top-dose activity change, negative = inhibition, hits mostly inhibitors | actives 1.2% (n = 300,000) | AID 540256; calls by dose curve; tested in HEK293 cells; also: potency is read from the fitted curve at half-maximal effect; % is scaled to controls: 0 for no effect and ±100 for the full control effect; nearly all actives have a fitted effect of over 50% in size
Marburg entry inh: inhibitors of Marburg virus binding or cell entry; AID 540276; actives 1.8% (n = 300,000); Potency, µM (top dose mostly 37.8 µM), for inactives: at the highest dose activity change, negative = inhibition, actives largely listed as inhibitors; Marburg virus pseudotyped entry inhibition, cell reporter; calls by dose curve; tested in HEK293 cells; also: potency is read from the fitted curve at half-maximal effect; % is scaled to controls: 0 for no effect and ±100 for the full control effect
HCMV antiviral: inhibitors of human cytomegalovirus; actives 4.5% (n = 410,000); activity change, negative = inhibition, % at 57.5 µM; HFF cells, HCMV-luciferase reporter, 72 h; hits give low values; in the data active = activity change below about -60%; inconclusive = no clear call, values can overlap the other calls; inactive = above about -39%; also: % is scaled to controls: 0 for no effect and ±100 for the full control effect
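Compounds were evaluated in HFFs infected with an HCMV luciferase reporter virus (MOI 1 PFU/cell). Luciferase in lysates collected 72 h post infection served as the replication measure.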
FMDV inh: foot and mouth disease virus antiviral activity; FMDV antiviral cell-based qHTS; Potency, µM (series often up to 57.9 µM), inactives show top-dose activity change, negative = inhibition, usual class: inhibitors; actives 1.2% (n = 410,000); calls by dose curve; tested in HEK293T cells; also: read-out not given here; potency is read from the fitted curve at half-maximal effect; % is scaled to controls: 0 for no effect and ±100 for the full control effect; nearly all actives have a fitted effect of over 45% in size
SARS PLP yeast: SARS-CoV PLP inhibition in yeast | AID 485353 | actives 0.19% (n = 330,000) | S. cerevisiae expressing SARS-CoV PLpro, growth rescue | Potency, µM (doses to about 32.9 µM), without a hit: at the highest dose activity, positive = growth rescue, actives largely listed as activators; calls by dose curve; also: potency is read from the fitted curve at half-maximal effect; 0% is about no effect; nearly all actives have a fitted effect of over 55% in size
HCV inhibitor: HCV inhibition; Huh7.5.1 HCVcc-Cre infection, luciferase reporter, 44 h; actives 3.4% (n = 340,000); Potency, µM (series often up to 41.8 µM), inactives show top-dose activity change, negative = inhibition, usual class: inhibitors; active = well fitted inhibition curve with a large enough effect; inconclusive = small, poorly fitted or top-dose-only effect, or another doubt; inactive = no such curve, though single readings can be large or run the other way; also: potency is read from the fitted curve at half-maximal effect; % is scaled to controls: 0 for no effect and ±100 for the full control effect
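Compounds are dispensed onto cells plated 4 h earlier at 1,000 per well, with HCVcc-Cre virus (about 0.5 moi) added next. Following 44 h of culture, luminescent signal is measured for 15 sec after 15 min with substrate at room temperature.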
* marks the source's active call; other numbers are inactive results; [ ] = remark or other dose.

Results for Cc1ccc(CNc2ncnc3sc(C(=O)N4CCC[C@H]4C(N)=O)c(C)c23)o1 ?
FMDV inh: -13.0%

How did Cc1cccc(NS(=O)(=O)c2ccc3c(c2)CC(C)N3C(=O)C2CCC2)c1C (stereo not given) do in these assays?
Lassa entry inh: inconclusive; HCMV antiviral: inconclusive; FMDV inh: -17.3%

How did Cc1ccc(C)c(S(=O)(=O)NCCC(=O)N2CCCC(C(N)=O)C2)c1 (stereo not given) do in these assays?
HCMV antiviral: -82.7*; FMDV inh: 0.2%; SARS PLP yeast: -1.7%; HCV inhibitor: 5.5%

Results for CN(C)CCNc1ncnc2c1sc1nc(N3CCCC3)c3c(c12)CC(C)(C)OC3 ?
Lassa entry inh: inconclusive; Marburg entry inh: 7.94µM*; HCMV antiviral: inconclusive; FMDV inh: inconclusive; SARS PLP yeast: -0.1%; HCV inhibitor: 12.6µM*

What do the screens show for `C=CCNC(=O)[C@H]1C=C(OC)C(=O)C[C@H]2c3ccccc3C[C@]12C`?
Marburg entry inh: -22.5%[14.2 µM]

Results for COc1cc(Cl)c(C)cc1NC(=O)CCCN1C(=O)C(c2ccccc2)Oc2cccnc21 (stereo not given) ?
Lassa entry inh: 4.4%[46.1 µM]; HCMV antiviral: 23.6; FMDV inh: -28.3%

How did CCSC1=N/C(=C\c2ccccc2)C(=O)N1c1ccc(OC)cc1 do in these assays?
Lassa entry inh: -10.7%; Marburg entry inh: -2.1%; HCMV antiviral: inconclusive; FMDV inh: -21.3%; SARS PLP yeast: -0.8%; HCV inhibitor: 10µM*

What do the screens show for `Cc1ccc(CN2C(=O)N/C(=C\c3ccc(N4CCOCC4)cc3)C2=O)cc1`?
Lassa entry inh: 0.0461µM*; Marburg entry inh: 8.2%; HCMV antiviral: -7.3; FMDV inh: -13.0%; SARS PLP yeast: -6.2%; HCV inhibitor: 12.6%

How did Cc1ccc2nc(SCC(=O)N3CCC4(CC3)CC4C(=O)Nc3ccc(F)c(F)c3)[nH]c2c1 (stereo not given) do in these assays?
FMDV inh: -4.0%

Results for COc1ccc(-c2noc(-c3ccccc3C(=O)Nc3cccnc3)n2)cc1OC ?
Lassa entry inh: -7.5%; Marburg entry inh: -5.2%; HCMV antiviral: -5.2; SARS PLP yeast: 0.3%; HCV inhibitor: 8.91µM*

Results for CCC1(C2CCN(Cc3cc4ccccc4o3)CC2)NC(=O)N(CC2COc3ccccc3O2)C1=O (stereo not given) ?
FMDV inh: -24.9%

What do the screens show for `Cc1ccc(S(=O)(=O)c2cn(C)c3cc(N4CCCC4)c(F)cc3c2=O)c(C)c1`?
Lassa entry inh: -9.7%[46.1 µM]; HCMV antiviral: -35.2; FMDV inh: -17.3%

Results for CC(=O)N(C1=C(N2CCOCC2)C(=O)c2ccccc2C1=O)c1ccc(C(=O)O)cc1 ?
HCMV antiviral: -33.8; FMDV inh: inconclusive; SARS PLP yeast: 0.0%; HCV inhibitor: 13.0%

Results for CN(CC1CCCO1)S(=O)(=O)c1ccc(C(=O)Nc2ccc3c(c2)OCO3)cc1 (stereo not given) ?
Lassa entry inh: -19.4%[46.1 µM]; Marburg entry inh: 4.1%[46.1 µM]; HCMV antiviral: -6.8; FMDV inh: 8.4%; SARS PLP yeast: -2.0%; HCV inhibitor: -13.3%

Results for CC1CCCC(C)N1/N=C/c1ccc(Cl)cc1 (stereo not given) ?
Lassa entry inh: 10.5%; Marburg entry inh: -1.5%; HCMV antiviral: 21.3; FMDV inh: 12.3%; SARS PLP yeast: 10.3%; HCV inhibitor: 11.2µM*

What do the screens show for `Cc1ccc(C)c2[nH]c(=O)c(CCNC(=O)CCc3ccccc3)cc12`?
HCMV antiviral: -75.7*; FMDV inh: -2.4%; SARS PLP yeast: 8.6%; HCV inhibitor: 0.4%

What do the screens show for `COc1ccc(N(CC(=O)Nc2ccc(OC)c(OC)c2)S(=O)(=O)c2ccccc2)cc1Cl`?
HCMV antiviral: 59.1; FMDV inh: -18.2%; SARS PLP yeast: -1.9%; HCV inhibitor: 12.6µM*

Results for COC(=O)[C@H]1[C@H](C)[C@@]2(O)c3ccccc3N(C)[C@@]1(C)[C@H]2O ?
Marburg entry inh: -24.9%[14.2 µM]

What do the screens show for `COc1cc(/C=C/c2nc(-c3ccccc3O)n[nH]2)cc(OC)c1OC`?
Lassa entry inh: inconclusive; Marburg entry inh: inconclusive; HCMV antiviral: 0.9; FMDV inh: inconclusive; SARS PLP yeast: -16.7%; HCV inhibitor: 11.2µM*

How did COc1cc(OC)c(NC(=O)CSC2=Nc3ccccc3N=C(c3ccc(F)cc3)C2)cc1Cl do in these assays?
Lassa entry inh: 20.3%[46.1 µM]; HCMV antiviral: 18.6; FMDV inh: -23.2%

How did CCc1cccc(NS(=O)(=O)c2ccc3c(c2)NC(=O)C(C)S3)c1 (stereo not given) do in these assays?
HCMV antiviral: 0.0; FMDV inh: 2.2%; SARS PLP yeast: 4.0%; HCV inhibitor: inconclusive

Results for COc1ccc(OC)c(CNS(=O)(=O)c2cc(-c3onc(C)c3C)ccc2C)c1 ?
Lassa entry inh: -12.0%[46.1 µM]; HCMV antiviral: -3.7; FMDV inh: 10.9%

How did COc1ccccc1N1CCN(C(=O)C(Sc2ccccc2)c2ccccc2)CC1 (stereo not given) do in these assays?
Lassa entry inh: inconclusive; Marburg entry inh: 6.31µM*; HCMV antiviral: 16.0; FMDV inh: inconclusive; SARS PLP yeast: -12.4%; HCV inhibitor: 11.2µM*

What do the screens show for `COC(=O)c1ccccc1`?
HCMV antiviral: 22.0

How did CCOC(=O)N1CCN(S(=O)(=O)c2ccc(C(=O)N(CCCN(C)C)c3nc4ccc(Cl)cc4s3)cc2)CC1 do in these assays?
HCMV antiviral: 8.0; FMDV inh: -10.0%; SARS PLP yeast: -0.9%; HCV inhibitor: 11.2µM*

What do the screens show for `CC/C(=N\Nc1ccccc1)c1c(O)n(-c2ccccc2)c(=O)[nH]c1=O`?
Lassa entry inh: 10µM*; Marburg entry inh: -19.3%; HCMV antiviral: 17.0; FMDV inh: -29.8%; SARS PLP yeast: -1.6%; HCV inhibitor: -10.0%

How did CN1CCC(N(C)S(=O)(=O)c2ccc(NC(=O)COc3ccc(Br)cc3Cl)cc2)CC1 do in these assays?
Lassa entry inh: 6.31µM*; Marburg entry inh: 8.91µM*; HCMV antiviral: -20.9; FMDV inh: -4.4%; SARS PLP yeast: 3.9%; HCV inhibitor: 10µM*

How did CCOc1cc2[nH]c(=O)n(CCCCC(=O)N3CCN(c4ccc(OC)cc4)CC3)c(=O)c2cc1OCC do in these assays?
Lassa entry inh: -19.6%[46.1 µM]; HCMV antiviral: 3.5; FMDV inh: inconclusive

How did CN(CCO)C(=O)c1cn(C2CCN(Cc3c(F)cccc3Cl)CC2)nn1 do in these assays?
FMDV inh: -11.2%

How did Cc1cc(C2CCCCC2)n(O)c(=O)c1 do in these assays?
HCMV antiviral: -77.8*; FMDV inh: -27.6%; HCV inhibitor: inconclusive

Source: PubChem BioAssay (National Center for Advancing Translational Sciences (NCATS))
